Measurements reported in PubChem BioAssay AID1345085 (National Center for Advancing Translational Sciences (NCATS), 2018).
Inconclusive results are not listed. Activity calls are given as the source filed them. Calls follow the shape of the dose curve; as a rule, active = well fitted cell-killing curve with a large enough effect; inconclusive = small, poorly fitted or top-dose-only effect, or effect the other way; inactive = no such curve, though single readings can be large or run the other way.

tested on: Es-2; test: Confirmatory qHTS for gynecologic anti-cancer compounds from libraries of approved drugs and bioactive compounds; conditions: gynecologic cancer cell panel viability, ATPlite luminescence, 48 h; series mostly up to 57.6 µM; activity change, negative = viability loss: at the top concentration; also: nearly all actives have a fitted effect of over 55% in size
Outline: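 Seeding 1,000 cells per well preceded overnight (16 h) attachment, after which 48 h drug treatment across 57.5 uM–0.977 nM (11 points) was applied. Remaining cellular ATP, detected by ATPlite luminescence, defined IC50.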
% is scaled to controls: 0 for no effect and ±100 for the full control effect; potency is read from the fitted curve at half-maximal effect.

SMILES | Potency | activity change, negative = viability loss
Cc1cnc(Nc2cccc(CN3CCOCC3)c2)nc1Nc1cccc(S(=O)(=O)NC(C)(C)C)c1 | 6.11 µM (active) | –
O=C(NOCC1CC1)c1ccc(F)c(F)c1Nc1ccc(I)cc1Cl | 1.53 µM (active) | –
O=C(c1ccc(/C=C/c2n[nH]c3ccccc23)cc1)N1CCNCC1 | 27.3 µM (active) | –
Cc1[nH]c2ccccc2c1CCNCc1ccc(/C=C/C(=O)NO)cc1 | 0.172 µM (active) | –
Cc1cc(C(=O)N2CCN(c3cccc(Cl)c3)CC2)n(-c2ccccc2)n1 | 2.43 µM (active) | –
Nc1nc(=S)c2[nH]cnc2[nH]1 | 3.43 µM (active) | –
CO[C@@]12[C@H](COC(N)=O)C3=C(C(=O)C(C)=C(N)C3=O)N1C[C@@H]1N[C@@H]12 | – | 12.2% (inactive)
CC(Oc1cc(-n2cnc3ccc(CN4CCN(C)CC4)cc32)sc1C(N)=O)c1ccccc1C(F)(F)F (stereo unspecified) | 3.43 µM (active) | –
O=C1Cc2cc(CCN3CCN(c4nsc5ccccc45)CC3)c(Cl)cc2N1 | – | 12.2% (inactive)
COc1cc(N2CCC(N3CCN(C)CC3)CC2)ccc1Nc1ncc(Cl)c(Nc2ccccc2S(=O)(=O)C(C)C)n1 | 24.3 µM (active) | –
O=C(O)c1ccc(Nc2ncc3c(n2)-c2ccc(Cl)cc2C(c2c(F)cccc2F)=NC3)cc1 | – | 5.57% (inactive)
Cc1cc(Nc2cc(N3CCN(C)CC3)nc(/C=C/c3ccccc3)n2)n[nH]1 | 24.3 µM (active) | –
CCN[C@H]1C[C@H](C)S(=O)(=O)c2sc(S(N)(=O)=O)cc21 | – | 0.905% (inactive)
COc1cc(Nc2c(C#N)cnc3cc(OCCCN4CCN(C)CC4)c(OC)cc23)c(Cl)cc1Cl | 21.7 µM (active) | –
COc1cc(N2CCC(N)CC2)ccc1Nc1ncc(Cl)c(-c2c[nH]c3ccccc23)n1 | – | -23.3% (inactive)
COc1cc(Nc2ncc3c(n2)-c2ccc(Cl)cc2C(c2c(F)cccc2OC)=NC3)ccc1C(=O)O | – | 22.5% (inactive)
CC[C@@]1(O)C(=O)OCc2c1cc1n(c2=O)Cc2cc3cc(O)ccc3nc2-1 | 0.0544 µM (active) | –
CCOC(=O)C1=C(C)NC2=C(C(=O)CC(C)(C)C2)C1c1ccc(-c2ccccc2)cc1 (stereo unspecified) | – | -4.79% (inactive)

SMILES | Potency | activity change, negative = viability loss
CS(=O)(=O)c1ccc(-c2cnc(N)c(C(=O)Nc3ccccc3)n2)cc1 | – | -16.2% (inactive)
OCCNC1CCCc2c1[nH]c1ccc(-c3ccccc3)cc21 (stereo unspecified) | 19.3 µM (active) | –
Cc1ccc(NC(=O)c2ccc(CN3CCN(C)CC3)cc2)cc1Nc1nccc(-c2cccnc2)n1 | – | 4.97% (inactive)
CC(C)Oc1ccc(C(=O)NC(CNC(=O)CN(C)C)Cc2ccc(-c3cn4cccc(C(C)O)c4n3)cc2)cc1Cl (stereo unspecified) | 0.385 µM (active) | –
O=C(CCCCCCNC(=O)c1cnc(N(c2ccccc2)c2ccccc2)nc1)NO | 13.7 µM (active) | –
CCCc1nn(C)c2c(=O)[nH]c(-c3cc(S(=O)(=O)N4CCN(C)CC4)ccc3OCC)nc12 | – | 8% (inactive)
COc1cc(F)c(F)c(Nc2ccc(I)cc2F)c1NS(=O)(=O)C1(CC(O)CO)CC1 (stereo unspecified) | 3.85 µM (active) | –
Cc1cc(Nc2nc(N[C@@H](C)c3ncc(F)cn3)ncc2Cl)n[nH]1 | – | -7.91% (inactive)
Cc1ccccc1C(OCCN(C)C)c1ccccc1 (stereo unspecified) | – | 6.47% (inactive)
Cc1cc(Nc2nc(N[C@@H](C)c3ccc(F)cc3)c(C#N)cc2F)n[nH]1 | 21.7 µM (active) | –
Nc1ccccc1NC(=O)c1ccc(CNC(=O)OCc2cccnc2)cc1 | 7.69 µM (active) | –
COCCOc1ccc2c(c1)ncn2-c1ccc2cccc(N3CCC(N)CC3)c2n1 | 6.11 µM (active) | –
CC(=O)O[C@H]1C(=O)[C@@]2(C)[C@H]([C@H](OC(=O)c3ccccc3)[C@]3(O)C[C@H](OC(=O)[C@H](O)[C@@H](NC(=O)c4ccccc4)c4ccccc4)C(C)=C1C3(C)C)[C@]1(OC(C)=O)CO[C@@H]1C[C@@H]2O | 0.0819 µM (active) | –
NC(=O)Nc1cc(-c2cccc(F)c2)sc1C(=O)NC1CCCNC1 (stereo unspecified) | 0.344 µM (active) | –
O=C1c2c(O)ccc(O)c2C(=O)c2c(NCCNCCO)ccc(NCCNCCO)c21 | 0.968 µM (active) | –
Cc1ccc(C(=O)Nc2ccc(CN3CCN(C)CC3)c(C(F)(F)F)c2)cc1C#Cc1cnc2cccnn12 | 6.11 µM (active) | –
CN(C)C(CCOc1cccc2ccccc12)c1ccccc1 (stereo unspecified) | – | -16.9% (inactive)
CC(C)[C@@H](CS(=O)(=O)C(C)C)N1C(=O)[C@@](C)(CC(=O)O)C[C@H](c2cccc(Cl)c2)[C@H]1c1ccc(Cl)cc1 | – | 20.7% (inactive)
